In PMC12280212:

Experiments:
Assay in all cases: cross-linking mass spectrometry
[1] = molecular target: Elongation factor 1-alpha 2 (UniProt Q05639)
[2] = molecular target: Histone H2B type 1-N (UniProt Q99877)
[3] = molecular target: T1, LIM and SH3 domain protein 1 (UniProt Q14847)
T1 sequence: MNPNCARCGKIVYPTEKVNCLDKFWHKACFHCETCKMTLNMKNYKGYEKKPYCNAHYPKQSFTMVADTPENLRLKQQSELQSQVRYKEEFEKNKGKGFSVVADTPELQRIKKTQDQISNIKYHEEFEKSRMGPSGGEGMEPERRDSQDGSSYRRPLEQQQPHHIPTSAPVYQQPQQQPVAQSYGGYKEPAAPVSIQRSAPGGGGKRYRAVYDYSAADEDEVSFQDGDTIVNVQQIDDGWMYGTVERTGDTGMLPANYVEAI

[4] = molecular target: Ubiquitin-ribosomal protein eS31 fusion protein (UniProt P62979)
[5] = molecular target: Large ribosomal subunit protein uL4 (UniProt P36578)
[6] = molecular target: Large ribosomal subunit protein eL31 (UniProt P62899)
[7] = molecular target: Vimentin (UniProt P08670)
[8] = molecular target: Actin, cytoplasmic 1 (UniProt P60709)

Chain of Peptidyl-prolyl cis-trans isomerase A, P62937 (P62937 whole entry): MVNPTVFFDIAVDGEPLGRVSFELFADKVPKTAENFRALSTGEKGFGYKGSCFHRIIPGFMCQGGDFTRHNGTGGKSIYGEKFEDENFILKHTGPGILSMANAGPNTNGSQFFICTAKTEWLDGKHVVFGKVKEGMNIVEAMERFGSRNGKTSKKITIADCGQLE

Actin, cytoplasmic 1, P60709
listed as a hit [1]: yes | listed as a hit [2]: yes | listed as a hit [3]: yes | listed as a hit [4]: yes

Large ribosomal subunit protein uL6, P32969
listed as a hit [5]: yes

Large ribosomal subunit protein uL29, P42766
listed as a hit [6]: yes

Peptidyl-prolyl cis-trans isomerase A, P62937
listed as a hit [2]: yes

Protein S100-A6, P06703
listed as a hit [7]: yes

Elongation factor 2, P13639
listed as a hit [8]: yes
